Assay results reported in PubChem BioAssay (NCI).
Compounds without any hit were thinned out: in the full panel of roughly 79,000, 15% have a hit. The source made the active and inactive calls. No stated cut-off is given here; in the data, active means growth inhibition above about 70%; inactive means the rest.

Key:
[1] = NCI Yeast Anticancer Drug Screen. Data for the rad52 strain (AID 147);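 further: 0% = growth of vehicle-treated control cultures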; conditions: S. cerevisiae rad52 mutant growth inhibition, active compounds read high
How it was run: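 Read-out: growth inhibition versus vehicle-treated controls. Cells were a DNA repair-deficient yeast strain treated with compounds.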

[2] = NCI Yeast Anticancer Drug Screen. Data for the wt1 strain (AID 149);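 further: 0% = growth of vehicle-treated wt1 cultures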; conditions: S. cerevisiae wt1 strain (SPY 50644) growth inhibition, active compounds read high
How it was run: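 Measured: growth of wt1 yeast under compound versus vehicle treatment, reported as inhibition.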

[3] = NCI Yeast Anticancer Drug Screen. Data for the rad50EPP+ strain (AID 151);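 further: 0% = growth of vehicle-treated control cultures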; conditions: S. cerevisiae rad50 mutant strain, active compounds read high
How it was run: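 Growth inhibition read against vehicle controls in rad50EPP+ yeast, a strain altered in DNA damage repair, after compound exposure.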

[4] = NCI Yeast Anticancer Drug Screen. Data for the mgt1 strain (AID 153); conditions: S. cerevisiae mgt1 mutant growth inhibition, active compounds read high
How it was run: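 mgt1 yeast grown with test compound; read-out is growth inhibition versus vehicle-treated cultures.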

[5] = NCI Yeast Anticancer Drug Screen. Data for the rad50 strain (AID 155);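 further: 0% = growth of vehicle-only cultures of the same strain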; conditions: S. cerevisiae rad50 strain growth inhibition, active compounds read high
How it was run: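 Growth of the mutant yeast was measured after compound exposure and referenced to vehicle-treated cultures.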

[6] = NCI Yeast Anticancer Drug Screen. Data for the mec2-1 strain (AID 157); conditions: S. cerevisiae mec2-1 strain, active compounds read high
How it was run: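 Yeast mec2-1 mutant treated with compound. Readout: growth inhibition vs vehicle controls.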

[7] = NCI Yeast Anticancer Drug Screen. Data for the rad14 strain (AID 159);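 further: 0% = growth of vehicle-treated control cultures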; conditions: S. cerevisiae rad14 strain growth inhibition, active compounds read high
How it was run: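 Here, inhibition of yeast growth was measured after compound exposure, using a strain with a genetic defect in DNA damage repair and vehicle-treated cultures as the reference.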

[8] = NCI Yeast Anticancer Drug Screen. Data for the sgs1 mgt1 strain (AID 161);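 further: 0% = growth of cultures given vehicle only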; conditions: S. cerevisiae sgs1 mgt1 strain, active compounds read high
How it was run: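 Genetically altered yeast, compound exposure, growth inhibition relative to vehicle.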

[9] = NCI Yeast Anticancer Drug Screen. Data for the CLN2oe strain (AID 163);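 further: 0% = growth of vehicle-only control cultures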; conditions: S. cerevisiae CLN2oe strain, active compounds read high
How it was run: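 Read-out: yeast growth inhibition, expressed relative to vehicle-only controls. The strain bears an engineered cell-cycle alteration.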

[10] = NCI Yeast Anticancer Drug Screen. Data for the cln2 rad14 strain (AID 165);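 further: 0% = growth equal to vehicle treated cultures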; conditions: S. cerevisiae cln2 rad14 strain, active compounds read high
How it was run: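 cln2 rad14 yeast strain; compound exposure; growth inhibition read vs vehicle controls.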

[11] = NCI Yeast Anticancer Drug Screen. Data for the bub3 strain (AID 167); conditions: S. cerevisiae bub3 mutant strain, active compounds read high
How it was run: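 Whole-cell yeast assay. The mutant strain was incubated with compounds, and growth inhibition was determined by comparison with vehicle-treated cells.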

[12] = NCI Yeast Anticancer Drug Screen. Data for the wt2 strain (AID 169);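 further: 0% = growth of vehicle-treated yeast cultures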; conditions: S. cerevisiae wt2 strain growth inhibition, active compounds read high
How it was run: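 Read-out: growth inhibition versus vehicle-treated control cultures after compound exposure of the yeast strain.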

[13] = NCI Yeast Anticancer Drug Screen. Data for the mlh1 strain (AID 171);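 further: 0% = growth of vehicle-treated control cultures of the same strain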; conditions: S. cerevisiae mlh1 strain growth inhibition, active compounds read high
How it was run: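 Read-out: growth inhibition versus vehicle controls. Strain: engineered yeast with a defined DNA repair or cell cycle defect, compound-treated.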

[14] = NCI Yeast Anticancer Drug Screen. Data for the sgs1 strain (AID 173);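 further: 0% = growth of vehicle-only control cultures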; conditions: S. cerevisiae sgs1 mutant, active compounds read high
How it was run: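 Read-out: yeast growth inhibition relative to vehicle controls, following compound exposure of a strain with a defined DNA repair/cell cycle alteration.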

[15] = NCI Yeast Anticancer Drug Screen. Data for the mlh1 rad18 strain (AID 175); conditions: S. cerevisiae mlh1 rad18 strain growth inhibition, active compounds read high
How it was run: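 Yeast w/ defined DNA-repair lesions; compound exposure; growth vs vehicle controls → % inhibition.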

[16] = NCI Yeast Anticancer Drug Screen. Data for the rad18 strain (AID 177); conditions: S. cerevisiae rad18 mutant growth inhibition, active compounds read high
How it was run: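 Readout: growth inhibition vs vehicle controls. Cells: genetically altered yeast strain, DNA repair defect.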

[17] = at 5.0 µM (retest, dose inferred, filed as 0.5)
[18] = at 50.0 µM (retest, dose inferred, filed as 5.0)

Measured: growth inhibition

O=C1C(=O)N(c2ccccc2)[C@@]2(c3ccccc3)C(=Nc3ccccc3)OC(c3ccccc3)=C12
active: [3]; at 100.0 µM 84% | [4]; at 11.0 µM 80% | [4]; at 33.0 µM 94% | [4]; at 100.0 µM 97% | [8]; [18] 96% | [12]; at 11.0 µM 72% | [12]; at 33.0 µM 93% | [12]; at 100.0 µM 96% | [13]; at 33.0 µM 93% | [13]; at 100.0 µM 95% | [14]; at 11.0 µM 74% | [14]; at 33.0 µM 93% | [14]; at 100.0 µM 96%
inactive: [1]; at 1.2 µM 0% | [1]; at 3.7 µM 0% | [1]; at 11.0 µM 3% | [1]; at 33.0 µM 4% | [1]; at 100.0 µM 40% | [2]; at 1.2 µM -2% | [2]; at 3.7 µM -1% | [2]; at 11.0 µM -1% | [2]; at 33.0 µM 2% | [2]; at 100.0 µM 31% | [3]; at 1.2 µM -3% | [3]; at 3.7 µM -1% | [3]; at 11.0 µM 2% | [3]; at 33.0 µM 31% | [4]; at 1.2 µM -3% | [4]; at 3.7 µM -1% | [5]; at 1.2 µM -1% | [5]; at 3.7 µM -2% | [5]; [17] 0% | [5]; at 11.0 µM 0% | [5]; at 33.0 µM 3% | [5]; [18] 4% | [5]; at 50.0 µM 21.6% | [5]; at 100.0 µM 36% | [6]; at 1.2 µM -2% | [6]; at 3.7 µM -1% | [6]; [17] -30% | [6]; at 11.0 µM 0% | [6]; at 33.0 µM 6% | [6]; [18] 45% | [6]; at 50.0 µM 10.5% | [6]; at 100.0 µM 41% | [7]; at 1.2 µM -1% | [7]; at 3.7 µM 1% | [7]; at 11.0 µM 3% | [7]; at 33.0 µM 8% | [7]; at 100.0 µM 57% | [8]; [17] 49% | [8]; at 50.0 µM 52% | [9]; at 1.2 µM 2% | [9]; at 3.7 µM 0% | [9]; at 11.0 µM 1% | [9]; at 33.0 µM 9% | [9]; at 100.0 µM 47% | [10]; [17] -1% | [10]; [18] 21% | [10]; at 50.0 µM 32.9% | [11]; at 1.2 µM -1% | [11]; at 3.7 µM -6% | [11]; [17] -5% | [11]; at 11.0 µM -5% | [11]; at 33.0 µM -5% | [11]; [18] 9% | [11]; at 50.0 µM 4.75% | [11]; at 100.0 µM 20% | [12]; at 1.2 µM -3% | [12]; at 3.7 µM -5% | [13]; at 1.2 µM -3% | [13]; at 3.7 µM -4% | [13]; at 11.0 µM 62% | [14]; at 1.2 µM -3% | [14]; at 3.7 µM 2% | [15]; [17] 1% | [15]; [18] -8% | [15]; at 50.0 µM 40.1% | [16]; at 1.2 µM -3% | [16]; at 3.7 µM 0% | [16]; at 11.0 µM 2% | [16]; at 33.0 µM 4% | [16]; at 100.0 µM 30%

NC(=O)NC1C(c2ccccc2)=C1c1ccccc1
active: [1]; at 11.0 µM 71% | [1]; at 33.0 µM 94% | [1]; at 100.0 µM 95% | [3]; at 1.2 µM 74% | [3]; at 3.7 µM 73% | [3]; at 11.0 µM 89% | [3]; at 33.0 µM 96% | [3]; at 100.0 µM 95% | [5]; at 3.7 µM 70% | [5]; at 11.0 µM 84% | [5]; at 33.0 µM 93% | [5]; [18] 79% | [5]; at 50.0 µM 92% | [5]; at 100.0 µM 95% | [7]; at 11.0 µM 73% | [7]; at 33.0 µM 97% | [7]; at 100.0 µM 97% | [14]; at 100.0 µM 84%
inactive: [1]; at 1.2 µM 37% | [1]; at 3.7 µM 58% | [2]; at 1.2 µM -2% | [2]; at 3.7 µM 12% | [2]; at 11.0 µM 26% | [2]; at 33.0 µM 26% | [2]; at 100.0 µM 27% | [4]; at 1.2 µM 0% | [4]; at 3.7 µM -2% | [4]; at 11.0 µM 0% | [4]; at 33.0 µM -3% | [4]; at 100.0 µM 19% | [5]; at 1.2 µM 61% | [5]; [17] -19% | [6]; at 1.2 µM 0% | [6]; at 3.7 µM -1% | [6]; [17] -50% | [6]; at 11.0 µM 6% | [6]; at 33.0 µM 5% | [6]; [18] -36% | [6]; at 50.0 µM 13.2% | [6]; at 100.0 µM 27% | [7]; at 1.2 µM 51% | [7]; at 3.7 µM 58% | [8]; [17] -45% | [8]; [18] -10% | [8]; at 50.0 µM 17.4% | [9]; at 1.2 µM -3% | [9]; at 3.7 µM -3% | [9]; at 11.0 µM -3% | [9]; at 33.0 µM -5% | [9]; at 100.0 µM 30% | [10]; [17] -18% | [10]; [18] 62% | [10]; at 50.0 µM 38% | [11]; at 1.2 µM -1% | [11]; at 3.7 µM -6% | [11]; [17] -73% | [11]; at 11.0 µM -4% | [11]; at 33.0 µM -14% | [11]; [18] -68% | [11]; at 50.0 µM -28.7% | [11]; at 100.0 µM -10% | [12]; at 1.2 µM 13% | [12]; at 3.7 µM 20% | [12]; at 11.0 µM 45% | [12]; at 33.0 µM 53% | [12]; at 100.0 µM 48% | [13]; at 1.2 µM -7% | [13]; at 3.7 µM -4% | [13]; at 11.0 µM 14% | [13]; at 33.0 µM 17% | [13]; at 100.0 µM 51% | [14]; at 1.2 µM 8% | [14]; at 3.7 µM 5% | [14]; at 11.0 µM 44% | [14]; at 33.0 µM 56% | [15]; [17] -104% | [15]; [18] -38% | [15]; at 50.0 µM 44.7% | [16]; at 1.2 µM -7% | [16]; at 3.7 µM 3% | [16]; at 11.0 µM 34% | [16]; at 33.0 µM 38% | [16]; at 100.0 µM 38%
